Results: publication PMC7862700, “An all-to-all approach to the identification of sequence-specific readers for epigenetic DNA modifications on cytosine”

Tests used:
Experiment in all cases: DAPPL (digital affinity profiling via proximity ligation, sequencing); 10 mM Tris-HCl pH 7.5, 50 mM NaCl, 1 mM DTT, 4% glycerol, room temperature, 30 min; GST-TFs on glutathione beads, 16-mer random dsDNA library, 0.1% formaldehyde crosslink after washing; high values mean tight binding
FLI1 = molecular target: T1, FLI1 (Homo sapiens, UniProt Q01543 1-452); conditions: protein: recombinant; tags: N-terminal GST; dsDNA, one strand shown
T1 sequence: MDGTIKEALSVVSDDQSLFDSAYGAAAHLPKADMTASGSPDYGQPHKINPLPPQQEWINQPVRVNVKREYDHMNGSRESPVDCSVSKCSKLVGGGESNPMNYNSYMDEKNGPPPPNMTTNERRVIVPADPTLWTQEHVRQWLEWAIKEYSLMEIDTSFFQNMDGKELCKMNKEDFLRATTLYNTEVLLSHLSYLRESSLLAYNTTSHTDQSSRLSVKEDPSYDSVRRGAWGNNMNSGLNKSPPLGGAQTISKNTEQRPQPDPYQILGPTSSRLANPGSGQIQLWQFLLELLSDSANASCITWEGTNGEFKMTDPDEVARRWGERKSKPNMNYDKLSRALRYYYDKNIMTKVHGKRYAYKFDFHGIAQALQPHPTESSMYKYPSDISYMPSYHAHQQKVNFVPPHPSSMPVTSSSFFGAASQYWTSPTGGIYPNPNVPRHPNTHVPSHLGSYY
How it was run: (§1)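 Beads coated with glutathione captured GST-fused human transcription factors that had been expressed in yeast, and the factors were then given DNA barcodes and pooled with a tag-only sample. The pools were incubated with 200 nmole of a random double-stranded 16-mer DNA library in Tris/NaCl/DTT/glycerol buffer for 30 min at room temperature, washed, crosslinked with 0.1% formaldehyde and proximity-ligated with BsaI/T4 ligase at 37 °C for 1 h. PCR amplification and Illumina NextSeq500 sequencing came last. Binding signal is each hexamer's read frequency for a factor divided by its frequency for the tag-only sample.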

ELK1 = molecular target: T2, ELK1 (Homo sapiens, UniProt P19419 1-428); conditions: protein: recombinant; tags: N-terminal GST; dsDNA, one strand shown
T2 sequence: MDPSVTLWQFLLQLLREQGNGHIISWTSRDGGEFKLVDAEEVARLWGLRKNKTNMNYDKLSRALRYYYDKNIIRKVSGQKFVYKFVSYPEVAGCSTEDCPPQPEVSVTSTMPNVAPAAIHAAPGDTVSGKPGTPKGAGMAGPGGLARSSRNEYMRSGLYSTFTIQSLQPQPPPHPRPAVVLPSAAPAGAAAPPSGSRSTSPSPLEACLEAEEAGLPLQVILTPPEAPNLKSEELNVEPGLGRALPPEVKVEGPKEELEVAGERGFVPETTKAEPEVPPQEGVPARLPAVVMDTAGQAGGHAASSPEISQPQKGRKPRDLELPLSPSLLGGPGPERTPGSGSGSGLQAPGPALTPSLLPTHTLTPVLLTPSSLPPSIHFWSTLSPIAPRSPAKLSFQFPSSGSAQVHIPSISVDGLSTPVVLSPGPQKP
How it was run: as §1

GABPA = molecular target: T3, GABPA (Homo sapiens, UniProt Q06546 1-454); conditions: protein: recombinant; tags: N-terminal GST; dsDNA, one strand shown
T3 sequence: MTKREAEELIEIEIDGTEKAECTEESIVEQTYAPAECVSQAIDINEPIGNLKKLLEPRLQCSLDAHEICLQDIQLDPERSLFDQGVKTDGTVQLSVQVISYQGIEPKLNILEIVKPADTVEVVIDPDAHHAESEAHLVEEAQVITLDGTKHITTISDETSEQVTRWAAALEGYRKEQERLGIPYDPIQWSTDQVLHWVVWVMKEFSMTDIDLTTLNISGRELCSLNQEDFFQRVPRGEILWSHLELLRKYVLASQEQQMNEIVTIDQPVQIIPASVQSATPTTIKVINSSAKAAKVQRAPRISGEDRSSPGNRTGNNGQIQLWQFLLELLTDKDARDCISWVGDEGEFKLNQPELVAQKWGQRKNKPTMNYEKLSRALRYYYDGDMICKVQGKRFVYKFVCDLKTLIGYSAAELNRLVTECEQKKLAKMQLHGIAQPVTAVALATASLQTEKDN
How it was run: as §1

ERG = molecular target: T4, ERG (Homo sapiens, UniProt P11308 1-479); conditions: protein: recombinant; tags: N-terminal GST; dsDNA, one strand shown
T4 sequence: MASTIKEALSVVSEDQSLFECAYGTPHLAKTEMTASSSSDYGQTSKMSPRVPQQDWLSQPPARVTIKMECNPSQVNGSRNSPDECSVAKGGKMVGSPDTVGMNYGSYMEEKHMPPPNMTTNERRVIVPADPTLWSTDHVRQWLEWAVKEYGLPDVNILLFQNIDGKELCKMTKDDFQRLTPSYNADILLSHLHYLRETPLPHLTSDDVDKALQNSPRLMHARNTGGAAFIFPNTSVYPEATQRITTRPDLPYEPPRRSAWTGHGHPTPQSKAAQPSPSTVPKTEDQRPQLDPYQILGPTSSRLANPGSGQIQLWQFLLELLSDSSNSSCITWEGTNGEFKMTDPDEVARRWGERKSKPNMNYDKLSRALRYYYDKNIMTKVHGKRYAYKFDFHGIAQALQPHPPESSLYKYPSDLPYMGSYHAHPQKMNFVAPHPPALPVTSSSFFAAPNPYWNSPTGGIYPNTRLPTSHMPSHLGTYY
How it was run: as §1

ELF1 = ELF1 (Homo sapiens, UniProt P32519 1-619); conditions: protein: recombinant; tags: N-terminal GST; dsDNA, one strand shown
ELF1, sequence (P32519 whole entry): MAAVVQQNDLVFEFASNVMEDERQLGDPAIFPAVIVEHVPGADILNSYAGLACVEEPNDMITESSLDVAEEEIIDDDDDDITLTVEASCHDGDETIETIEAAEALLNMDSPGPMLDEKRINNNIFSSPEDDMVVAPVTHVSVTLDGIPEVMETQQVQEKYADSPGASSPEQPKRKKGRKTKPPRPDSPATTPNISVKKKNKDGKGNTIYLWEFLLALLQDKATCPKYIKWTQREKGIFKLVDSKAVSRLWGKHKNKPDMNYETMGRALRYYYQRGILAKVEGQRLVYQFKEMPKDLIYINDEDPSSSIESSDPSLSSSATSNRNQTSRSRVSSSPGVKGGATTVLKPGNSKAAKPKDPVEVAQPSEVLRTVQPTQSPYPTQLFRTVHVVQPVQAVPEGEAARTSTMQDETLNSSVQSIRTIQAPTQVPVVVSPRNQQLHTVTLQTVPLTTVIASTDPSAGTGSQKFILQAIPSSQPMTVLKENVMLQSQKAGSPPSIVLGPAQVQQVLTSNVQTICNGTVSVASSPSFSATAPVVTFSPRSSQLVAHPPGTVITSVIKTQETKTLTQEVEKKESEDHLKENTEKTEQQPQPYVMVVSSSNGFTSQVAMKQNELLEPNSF
How it was run: as §1

EHF = molecular target: T5, EHF (Homo sapiens, UniProt Q9NZC4 1-300); conditions: protein: recombinant; tags: N-terminal GST; dsDNA, one strand shown
T5 sequence: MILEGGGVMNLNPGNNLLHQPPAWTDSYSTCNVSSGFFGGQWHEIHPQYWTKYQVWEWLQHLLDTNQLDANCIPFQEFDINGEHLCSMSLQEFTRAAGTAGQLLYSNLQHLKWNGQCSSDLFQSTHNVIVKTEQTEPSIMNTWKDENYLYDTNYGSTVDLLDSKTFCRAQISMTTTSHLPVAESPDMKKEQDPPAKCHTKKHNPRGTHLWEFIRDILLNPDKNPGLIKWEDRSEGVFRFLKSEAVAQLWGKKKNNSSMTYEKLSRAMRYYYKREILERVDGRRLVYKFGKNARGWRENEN
How it was run: as §1

SPI1 = SPI1 (Homo sapiens, UniProt P17947 1-270); conditions: protein: recombinant; tags: N-terminal GST; dsDNA, one strand shown
How it was run: as §1

SPIB = SPIB (Homo sapiens, UniProt Q01892 1-262); conditions: protein: recombinant; tags: N-terminal GST; dsDNA, one strand shown
SPIB, sequence (Q01892 whole entry): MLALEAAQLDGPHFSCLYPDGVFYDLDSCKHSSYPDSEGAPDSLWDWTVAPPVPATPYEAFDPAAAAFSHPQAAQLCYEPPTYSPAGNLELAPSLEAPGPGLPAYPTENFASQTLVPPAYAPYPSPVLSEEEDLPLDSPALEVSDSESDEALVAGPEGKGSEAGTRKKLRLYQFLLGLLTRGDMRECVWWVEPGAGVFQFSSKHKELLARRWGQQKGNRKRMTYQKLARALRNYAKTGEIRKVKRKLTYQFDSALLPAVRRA
How it was run: as §1

ELK3 = molecular target: T6, ELK3 (Homo sapiens, UniProt P41970 1-407); conditions: protein: recombinant; tags: N-terminal GST; dsDNA, one strand shown
T6 sequence: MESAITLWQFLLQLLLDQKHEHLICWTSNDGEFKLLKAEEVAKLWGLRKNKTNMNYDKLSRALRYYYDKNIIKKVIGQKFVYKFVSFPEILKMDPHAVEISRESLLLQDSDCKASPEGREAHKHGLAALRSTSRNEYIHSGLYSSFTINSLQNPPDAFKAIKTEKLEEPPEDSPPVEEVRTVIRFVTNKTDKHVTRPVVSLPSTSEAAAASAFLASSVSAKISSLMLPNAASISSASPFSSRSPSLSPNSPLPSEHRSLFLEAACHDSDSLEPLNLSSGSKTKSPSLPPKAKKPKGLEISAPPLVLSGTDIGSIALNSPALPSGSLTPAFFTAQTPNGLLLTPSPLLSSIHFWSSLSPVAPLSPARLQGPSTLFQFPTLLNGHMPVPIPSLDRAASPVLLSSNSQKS
How it was run: as §1

FEV = molecular target: T7, FEV (Homo sapiens, UniProt Q99581 1-238); conditions: protein: recombinant; tags: N-terminal GST; dsDNA, one strand shown
T7 sequence: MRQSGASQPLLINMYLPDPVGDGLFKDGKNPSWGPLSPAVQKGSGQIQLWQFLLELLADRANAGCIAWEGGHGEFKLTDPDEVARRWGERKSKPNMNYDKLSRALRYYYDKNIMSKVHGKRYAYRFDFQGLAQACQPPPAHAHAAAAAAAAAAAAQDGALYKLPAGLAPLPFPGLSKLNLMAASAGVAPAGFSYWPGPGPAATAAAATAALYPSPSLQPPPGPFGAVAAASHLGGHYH
How it was run: as §1

ETV5 = ETV5 (Homo sapiens, UniProt P41161 1-510); conditions: protein: recombinant; tags: N-terminal GST; dsDNA, one strand shown
ETV5, sequence (P41161 whole entry): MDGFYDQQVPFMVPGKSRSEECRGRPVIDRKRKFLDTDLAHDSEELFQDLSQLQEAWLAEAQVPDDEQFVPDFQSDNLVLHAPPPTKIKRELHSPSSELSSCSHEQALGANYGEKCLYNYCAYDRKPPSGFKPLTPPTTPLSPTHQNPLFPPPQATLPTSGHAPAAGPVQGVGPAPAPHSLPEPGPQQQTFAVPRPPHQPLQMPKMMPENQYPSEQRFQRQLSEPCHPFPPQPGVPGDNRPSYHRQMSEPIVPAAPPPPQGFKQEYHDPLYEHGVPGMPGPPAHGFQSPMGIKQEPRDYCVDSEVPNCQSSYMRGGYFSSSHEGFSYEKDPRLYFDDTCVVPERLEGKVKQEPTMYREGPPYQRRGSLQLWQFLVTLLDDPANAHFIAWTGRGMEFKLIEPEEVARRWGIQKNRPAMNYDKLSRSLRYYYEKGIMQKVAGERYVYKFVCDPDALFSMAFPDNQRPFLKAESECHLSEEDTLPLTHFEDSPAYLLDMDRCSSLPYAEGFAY
How it was run: as §1

HSF1 = HSF1 (Homo sapiens, UniProt Q00613 1-529); conditions: protein: recombinant; tags: N-terminal GST; chain copies: 3; dsDNA, one strand shown
HSF1, sequence (Q00613 whole entry): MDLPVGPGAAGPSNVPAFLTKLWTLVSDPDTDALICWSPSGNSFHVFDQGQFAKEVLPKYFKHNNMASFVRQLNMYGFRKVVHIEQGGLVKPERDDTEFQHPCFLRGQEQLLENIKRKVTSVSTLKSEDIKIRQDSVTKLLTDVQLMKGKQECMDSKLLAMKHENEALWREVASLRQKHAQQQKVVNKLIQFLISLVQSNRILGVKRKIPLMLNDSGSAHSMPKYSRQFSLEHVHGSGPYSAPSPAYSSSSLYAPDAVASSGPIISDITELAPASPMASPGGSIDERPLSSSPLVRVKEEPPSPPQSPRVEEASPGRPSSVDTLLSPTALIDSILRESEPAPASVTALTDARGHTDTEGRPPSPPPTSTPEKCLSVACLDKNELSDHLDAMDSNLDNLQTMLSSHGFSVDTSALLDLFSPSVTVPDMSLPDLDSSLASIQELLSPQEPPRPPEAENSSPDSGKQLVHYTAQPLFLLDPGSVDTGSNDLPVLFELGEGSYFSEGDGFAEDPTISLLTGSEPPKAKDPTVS
How it was run: as §1

SPIC = molecular target: T8, SPIC (Homo sapiens, UniProt Q8N5J4 1-248); conditions: protein: recombinant; tags: N-terminal GST; dsDNA, one strand shown
T8 sequence: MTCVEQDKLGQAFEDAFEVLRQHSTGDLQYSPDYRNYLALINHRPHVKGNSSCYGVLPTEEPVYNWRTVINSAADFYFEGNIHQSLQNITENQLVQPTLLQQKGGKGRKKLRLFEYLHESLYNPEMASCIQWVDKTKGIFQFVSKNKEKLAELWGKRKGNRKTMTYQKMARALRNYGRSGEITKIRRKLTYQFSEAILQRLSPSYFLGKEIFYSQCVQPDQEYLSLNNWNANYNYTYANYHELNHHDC
How it was run: as §1

ELF4 = ELF4 (Homo sapiens, UniProt Q99607 1-663); conditions: protein: recombinant; tags: N-terminal GST; dsDNA, one strand shown
ELF4, sequence (Q99607 whole entry): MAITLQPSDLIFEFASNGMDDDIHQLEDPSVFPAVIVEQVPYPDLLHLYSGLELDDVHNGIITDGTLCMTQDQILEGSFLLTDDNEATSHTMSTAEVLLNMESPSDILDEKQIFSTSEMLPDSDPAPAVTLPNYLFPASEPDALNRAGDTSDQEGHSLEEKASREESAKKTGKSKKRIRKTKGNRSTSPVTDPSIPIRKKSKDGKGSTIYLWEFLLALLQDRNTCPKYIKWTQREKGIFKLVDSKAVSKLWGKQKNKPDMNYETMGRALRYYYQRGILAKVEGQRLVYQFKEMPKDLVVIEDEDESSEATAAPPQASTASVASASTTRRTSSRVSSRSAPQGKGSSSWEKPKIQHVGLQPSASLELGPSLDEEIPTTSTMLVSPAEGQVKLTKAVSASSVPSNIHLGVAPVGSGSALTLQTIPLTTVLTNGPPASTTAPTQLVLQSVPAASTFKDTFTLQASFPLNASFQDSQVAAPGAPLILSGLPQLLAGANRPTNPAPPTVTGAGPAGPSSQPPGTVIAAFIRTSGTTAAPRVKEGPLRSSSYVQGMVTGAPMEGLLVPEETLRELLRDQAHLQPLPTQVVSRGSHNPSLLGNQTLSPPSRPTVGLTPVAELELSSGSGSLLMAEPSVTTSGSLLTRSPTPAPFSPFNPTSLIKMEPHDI
How it was run: as §1

ELK4 = molecular target: T9, ELK4 (Homo sapiens, UniProt P28324-2 1-405); conditions: protein: recombinant; tags: N-terminal GST; dsDNA, one strand shown
T9 sequence: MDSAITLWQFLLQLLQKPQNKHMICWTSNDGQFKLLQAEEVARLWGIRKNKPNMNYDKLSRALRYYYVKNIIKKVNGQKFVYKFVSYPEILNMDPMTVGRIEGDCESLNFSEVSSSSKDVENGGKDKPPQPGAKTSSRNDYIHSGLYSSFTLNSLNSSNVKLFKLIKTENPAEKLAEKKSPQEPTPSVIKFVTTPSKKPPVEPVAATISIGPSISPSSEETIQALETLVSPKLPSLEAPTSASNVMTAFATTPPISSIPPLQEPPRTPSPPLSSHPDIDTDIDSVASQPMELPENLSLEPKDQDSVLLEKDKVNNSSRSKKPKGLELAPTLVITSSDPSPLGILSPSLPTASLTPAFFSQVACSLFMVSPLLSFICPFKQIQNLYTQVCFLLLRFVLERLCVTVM
How it was run: as §1

ETV2 = molecular target: T10, ETV2 (Homo sapiens, UniProt O00321 1-342); conditions: protein: recombinant; tags: N-terminal GST; dsDNA, one strand shown
T10 sequence: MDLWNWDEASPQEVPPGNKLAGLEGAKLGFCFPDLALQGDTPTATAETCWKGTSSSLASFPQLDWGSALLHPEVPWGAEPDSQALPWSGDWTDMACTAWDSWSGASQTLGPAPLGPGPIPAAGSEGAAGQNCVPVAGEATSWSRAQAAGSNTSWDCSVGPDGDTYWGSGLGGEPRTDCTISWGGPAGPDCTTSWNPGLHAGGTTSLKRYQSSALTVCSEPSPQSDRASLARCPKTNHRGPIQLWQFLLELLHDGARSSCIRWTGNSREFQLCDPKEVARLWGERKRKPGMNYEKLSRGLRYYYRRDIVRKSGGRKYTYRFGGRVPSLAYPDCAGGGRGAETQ
How it was run: as §1

ELF3 = molecular target: T11, ELF3 (Homo sapiens, UniProt P78545 1-371); conditions: protein: recombinant; tags: N-terminal GST; dsDNA, one strand shown
T11 sequence: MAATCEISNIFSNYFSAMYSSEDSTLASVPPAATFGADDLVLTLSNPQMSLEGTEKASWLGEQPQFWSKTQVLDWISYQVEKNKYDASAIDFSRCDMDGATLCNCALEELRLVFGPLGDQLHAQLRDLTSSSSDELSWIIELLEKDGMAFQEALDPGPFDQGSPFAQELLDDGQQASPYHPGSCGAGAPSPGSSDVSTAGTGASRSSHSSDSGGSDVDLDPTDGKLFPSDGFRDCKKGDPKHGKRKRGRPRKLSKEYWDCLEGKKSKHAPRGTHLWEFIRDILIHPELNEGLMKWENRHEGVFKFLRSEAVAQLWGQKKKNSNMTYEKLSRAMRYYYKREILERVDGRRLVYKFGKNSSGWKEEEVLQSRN
How it was run: as §1

CRX = CRX (Homo sapiens, UniProt O43186 1-299); conditions: protein: recombinant; tags: N-terminal GST; dsDNA, one strand shown
CRX, sequence (O43186 whole entry): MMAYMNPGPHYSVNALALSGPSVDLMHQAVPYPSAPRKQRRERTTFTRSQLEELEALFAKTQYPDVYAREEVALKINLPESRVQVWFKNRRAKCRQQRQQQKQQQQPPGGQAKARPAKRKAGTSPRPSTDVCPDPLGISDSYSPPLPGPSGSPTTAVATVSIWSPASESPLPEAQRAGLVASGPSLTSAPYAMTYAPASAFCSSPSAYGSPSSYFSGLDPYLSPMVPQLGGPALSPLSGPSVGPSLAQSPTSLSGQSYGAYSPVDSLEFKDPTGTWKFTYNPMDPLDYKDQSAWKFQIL
How it was run: as §1

ETV1 = ETV1 (Homo sapiens, UniProt P50549 1-477); conditions: protein: recombinant; tags: N-terminal GST; dsDNA, one strand shown
ETV1, sequence (P50549 whole entry): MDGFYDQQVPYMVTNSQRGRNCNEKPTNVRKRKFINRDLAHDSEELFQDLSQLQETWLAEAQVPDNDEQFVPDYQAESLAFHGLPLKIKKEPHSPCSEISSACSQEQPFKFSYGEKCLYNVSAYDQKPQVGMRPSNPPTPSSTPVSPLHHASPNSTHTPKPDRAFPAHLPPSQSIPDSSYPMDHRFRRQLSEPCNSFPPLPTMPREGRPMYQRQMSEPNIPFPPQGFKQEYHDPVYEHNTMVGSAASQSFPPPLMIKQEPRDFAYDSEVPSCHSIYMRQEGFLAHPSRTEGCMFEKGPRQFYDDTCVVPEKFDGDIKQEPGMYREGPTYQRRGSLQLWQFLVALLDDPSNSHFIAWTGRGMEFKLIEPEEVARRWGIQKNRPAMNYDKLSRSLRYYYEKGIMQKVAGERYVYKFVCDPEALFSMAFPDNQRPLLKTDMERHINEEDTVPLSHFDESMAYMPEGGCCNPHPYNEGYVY
How it was run: as §1

CTCTGT
binding signal (FLI1): 1.5 fold enrichment (6-mer frequency, TF over GST control) | binding signal (ELK1): 1.39 fold enrichment (6-mer frequency, TF over GST control) | binding signal (GABPA): 1.33 fold enrichment (6-mer frequency, TF over GST control) | binding signal (ERG): 1.29 fold enrichment (6-mer frequency, TF over GST control) | binding signal (ELF1): 1.5 fold enrichment (6-mer frequency, TF over GST control) | binding signal (EHF): 1.44 fold enrichment (6-mer frequency, TF over GST control) | binding signal (SPI1): 1.34 fold enrichment (6-mer frequency, TF over GST control) | binding signal (SPIB): 1.36 fold enrichment (6-mer frequency, TF over GST control) | binding signal (ELK3): 1.19 fold enrichment (6-mer frequency, TF over GST control) | binding signal (FEV): 1.39 fold enrichment (6-mer frequency, TF over GST control) | binding signal (ETV5): 1.42 fold enrichment (6-mer frequency, TF over GST control) | binding signal (HSF1): 1.15 fold enrichment (6-mer frequency, TF over GST control) | binding signal (SPIC): 1.5 fold enrichment (6-mer frequency, TF over GST control) | binding signal (ELF4): 1.33 fold enrichment (6-mer frequency, TF over GST control) | binding signal (ELK4): 1.5 fold enrichment (6-mer frequency, TF over GST control) | binding signal (ETV2): 1.39 fold enrichment (6-mer frequency, TF over GST control) | binding signal (ELF3): 1.4 fold enrichment (6-mer frequency, TF over GST control) | binding signal (CRX): 1.18 fold enrichment (6-mer frequency, TF over GST control) | binding signal (ETV1): 1.43 fold enrichment (6-mer frequency, TF over GST control)
